Measurements published in PubChem BioAssay (EPA / NIEHS).
Results filed as inconclusive are left out. Calls of active or inactive are those of the source. How the source made its calls, unless noted: active means hit-call score of the fitted dose curve at least 0.9, where 1 is the maximum; inactive means score below 0.9.

Assays:
[1] = target: Paired box protein Pax-6 (Homo sapiens) (UniProt P26367); assay: ATG_Pax6_CIS: Attagene CIS-FACTORIAL HepG2 Assay for human Paired Box 6 (PAX6) (AID 2282956); settings: HepG2 CIS-FACTORIAL PAX6 reporter transcription, RNA readout; actives raise or lower the signal
Paired box protein Pax-6 (Homo sapiens), sequence (P26367 whole entry, looked up): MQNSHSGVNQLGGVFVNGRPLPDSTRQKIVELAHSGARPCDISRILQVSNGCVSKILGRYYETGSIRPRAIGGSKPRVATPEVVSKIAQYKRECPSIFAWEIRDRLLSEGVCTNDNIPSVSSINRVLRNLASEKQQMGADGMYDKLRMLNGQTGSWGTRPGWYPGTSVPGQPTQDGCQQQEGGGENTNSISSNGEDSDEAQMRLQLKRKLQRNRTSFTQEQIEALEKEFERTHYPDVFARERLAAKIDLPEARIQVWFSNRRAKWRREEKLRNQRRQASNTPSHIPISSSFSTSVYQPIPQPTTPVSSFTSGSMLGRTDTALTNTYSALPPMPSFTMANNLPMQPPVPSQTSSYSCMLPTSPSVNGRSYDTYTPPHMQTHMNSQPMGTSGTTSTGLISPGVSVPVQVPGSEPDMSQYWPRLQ
How it was run: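 Fluorescent RT-PCR products separated by capillary electrophoresis report PAX6-linked promoter mRNA in HepG2 cells 24 h post-dose. Curves fitted bidirectionally, DMSO as negative control.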

[2] = ATG_PPRE_CIS: Attagene CIS-FACTORIAL HepG2 Assay for human Peroxisome Proliferator-activated Response Element (PPRE) (AID 2282958); settings: HepG2 PPRE cis-element reporter, Attagene transcription factor profiling; actives raise or lower the signal
How it was run: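 HepG2 cells transiently transfected with multiplexed cis-element reporter units measure endogenous transcription factor activity. After 24 h compound exposure, reporter mRNA is quantified by RT-PCR, 6-FAM labeling, HpaI digestion and capillary electrophoresis; bidirectional fits are made against DMSO baseline.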

[3] = ATG_RORE_CIS: Attagene CIS-FACTORIAL HepG2 Assay for human RAR-related Orphan Receptor Element (RORE) (AID 2282959); settings: HepG2 Attagene cis-factorial RORE reporter, mRNA; actives raise or lower the signal
How it was run: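 HepG2 cells transiently transfected with multiple cis-element reporter transcription units, exposed to chemical for 24 h. Reporter mRNA quantified by RT-PCR, 6-FAM primer-extension labeling, HpaI digestion and capillary electrophoresis; bidirectional fit versus DMSO baseline.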

[4] = ATG_Sox_CIS: Attagene CIS-FACTORIAL HepG2 Assay for human SRY-box transcription factor (SOX) (AID 2282960); settings: HepG2 Attagene cis-factorial SOX reporter, mRNA; actives raise or lower the signal
How it was run: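 HepG2 cells transiently transfected with cis-element-driven multiple reporter transcription units, dosed 24 h; reporter mRNA measured by RT-PCR, FAM labelling, HpaI digestion and capillary electrophoresis. Bidirectional fit versus DMSO baseline.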

[5] = target: Transcription factor Sp1 (Homo sapiens) (UniProt P08047); assay: ATG_Sp1_CIS: Attagene CIS-FACTORIAL HepG2 Assay for human Specificity Protein 1 (Sp1) (AID 2282961); settings: HepG2 Sp1 cis-reporter transcription, actives raise or lower the signal
Transcription factor Sp1 (Homo sapiens), sequence (P08047 whole entry, looked up): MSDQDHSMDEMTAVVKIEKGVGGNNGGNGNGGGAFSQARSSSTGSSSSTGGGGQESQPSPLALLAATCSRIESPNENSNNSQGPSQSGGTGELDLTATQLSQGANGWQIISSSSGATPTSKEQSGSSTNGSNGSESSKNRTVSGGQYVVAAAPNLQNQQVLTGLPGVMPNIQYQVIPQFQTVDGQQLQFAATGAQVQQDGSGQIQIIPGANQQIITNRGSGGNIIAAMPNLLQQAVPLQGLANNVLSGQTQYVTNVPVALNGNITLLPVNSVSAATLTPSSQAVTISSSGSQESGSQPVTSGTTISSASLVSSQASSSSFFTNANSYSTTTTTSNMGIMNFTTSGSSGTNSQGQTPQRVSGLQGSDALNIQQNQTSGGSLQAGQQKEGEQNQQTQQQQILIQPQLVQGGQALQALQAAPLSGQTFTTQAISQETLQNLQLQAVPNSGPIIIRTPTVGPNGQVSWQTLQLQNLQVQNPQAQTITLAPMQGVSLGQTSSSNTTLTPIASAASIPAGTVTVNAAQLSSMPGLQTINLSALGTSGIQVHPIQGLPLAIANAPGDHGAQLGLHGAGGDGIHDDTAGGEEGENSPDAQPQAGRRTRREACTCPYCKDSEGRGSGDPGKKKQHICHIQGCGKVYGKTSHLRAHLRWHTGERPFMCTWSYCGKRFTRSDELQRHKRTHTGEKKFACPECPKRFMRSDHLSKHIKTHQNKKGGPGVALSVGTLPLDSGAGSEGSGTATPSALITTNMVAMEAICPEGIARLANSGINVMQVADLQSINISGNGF
How it was run: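 HepG2 cells transiently transfected with multiple reporter transcription units driven by cis-regulatory elements; Sp1-responsive reporter mRNA measured 24 h after dosing by RT-PCR and capillary electrophoresis fluorescence, fitted bidirectionally against DMSO baseline.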

[6] = ATG_SREBP_CIS: Attagene CIS-FACTORIAL HepG2 Assay for human Sterol Regulatory Element Binding (SREBP) (AID 2282962); settings: HepG2 Attagene cis-factorial SREBP reporter, mRNA; actives raise or lower the signal
How it was run: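 Endogenous factor activity is measured in HepG2 through multiplexed reporter units under cis-element control. Following a 24 h incubation, reporter transcripts are reverse-transcribed, PCR-amplified and sized by capillary electrophoresis; activity is fitted in both directions relative to DMSO.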

[7] = target: Signal transducer and activator of transcription 3 (Homo sapiens) (UniProt P40763); assay: ATG_STAT3_CIS: Attagene CIS-FACTORIAL HepG2 Assay for human Signal Transducer and Activator of Transcription 3 (STAT3) (AID 2282963); settings: HepG2, Attagene cis-factorial STAT3 reporter transcription; actives raise or lower the signal
Signal transducer and activator of transcription 3 (Homo sapiens), sequence (P40763 whole entry, looked up, the tested form may be a part): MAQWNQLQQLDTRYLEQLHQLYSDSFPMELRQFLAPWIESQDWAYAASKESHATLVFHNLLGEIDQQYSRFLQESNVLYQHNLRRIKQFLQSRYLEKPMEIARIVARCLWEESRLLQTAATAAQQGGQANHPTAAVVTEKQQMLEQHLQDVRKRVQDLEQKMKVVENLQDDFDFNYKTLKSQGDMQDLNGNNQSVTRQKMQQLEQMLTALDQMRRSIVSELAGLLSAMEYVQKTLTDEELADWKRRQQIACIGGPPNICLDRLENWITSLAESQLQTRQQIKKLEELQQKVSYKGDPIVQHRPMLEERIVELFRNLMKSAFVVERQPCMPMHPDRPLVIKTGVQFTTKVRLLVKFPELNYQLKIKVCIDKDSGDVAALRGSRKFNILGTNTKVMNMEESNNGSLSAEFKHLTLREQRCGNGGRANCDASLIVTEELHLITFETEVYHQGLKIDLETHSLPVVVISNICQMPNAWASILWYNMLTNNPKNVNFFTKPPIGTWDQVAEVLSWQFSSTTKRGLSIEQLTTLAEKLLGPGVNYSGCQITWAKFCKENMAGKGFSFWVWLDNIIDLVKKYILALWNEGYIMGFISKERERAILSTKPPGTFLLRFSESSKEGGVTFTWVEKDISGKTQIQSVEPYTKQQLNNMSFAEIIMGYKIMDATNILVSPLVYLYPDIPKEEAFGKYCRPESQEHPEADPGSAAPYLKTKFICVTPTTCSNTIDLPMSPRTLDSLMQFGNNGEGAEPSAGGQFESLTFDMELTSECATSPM
How it was run: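 Fluorescence intensity of 6-FAM-labelled reporter fragments, separated by capillary electrophoresis after RT-PCR, gave the signal. Cells were HepG2 transfected with cis-element reporter units and treated 24 h; fitting was bidirectional relative to DMSO.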

[8] = ATG_TA_CIS: Attagene CIS-FACTORIAL HepG2 Assay for human TA Basal Promoter (AID 2282964); settings: HepG2 Attagene CIS-factorial TA basal promoter reporter; actives raise or lower the signal
How it was run: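 Read-out: fluorescent reporter-transcript fragments resolved by capillary electrophoresis after RT-PCR and HpaI digestion. Source: HepG2 cells carrying transiently transfected multi-reporter cis constructs, treated 24 h. Endpoint fitted bidirectionally relative to DMSO.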

[9] = ATG_TCF_b_cat_CIS: Attagene CIS-FACTORIAL HepG2 Assay for human T-Cell-Factor with beta-catenin (TCF/b-cat) (AID 2282965); settings: HepG2 TCF/beta-catenin cis-reporter transcription, actives raise or lower the signal
How it was run: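 HepG2 cells transiently transfected with cis-promoter-driven multiplexed reporter units; reporter mRNA measured 24 h after dosing by RT-PCR, FAM labelling, HpaI digestion and capillary electrophoresis. Bidirectional fitting relative to DMSO baseline.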

[10] = ATG_TAL_CIS: Attagene CIS-FACTORIAL HepG2 Assay for human TAL Basal Promoter (AID 2282966); settings: HepG2 Attagene cis-factorial TAL promoter reporter; actives raise or lower the signal;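 further: background control endpoint measuring basal TAL promoter reporter mRNA not a specific factor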
How it was run: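 Basal-promoter background-control endpoint from a multiplexed HepG2 reporter panel. Cells were exposed 24 h, then reporter mRNA was read by RT-PCR/CE fluorescence and fitted in both directions relative to DMSO.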

[11] = ATG_TGFb_CIS: Attagene CIS-FACTORIAL HepG2 Assay for human Transforming Growth Factor (TGF) (AID 2282967); settings: HepG2 Attagene CIS TGFb reporter, mRNA transcription; actives raise or lower the signal
How it was run: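 Transient MRTU transfection of HepG2 (FuGene 6). Dose 24 h. TriZol RNA, oligo(dT) RT, PCR, 6-FAM primer extension, HpaI cut, CE. Bidirectional fit, DMSO = baseline.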

[12] = ATG_VDRE_CIS: Attagene CIS-FACTORIAL HepG2 Assay for human Vitamin D Receptor Element (VDRE) (AID 2282968); settings: HepG2 VDRE cis-reporter transcription, actives raise or lower the signal
How it was run: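 Compounds were applied for 24 h to HepG2 cells transfected with promoter-regulated reporter units. Total RNA was reverse-transcribed, and reporter amplicons were fluorescently labelled and sized by capillary electrophoresis.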

[13] = target: X-box-binding protein 1 (Homo sapiens) (UniProt P17861); assay: ATG_Xbp1_CIS: Attagene CIS-FACTORIAL HepG2 Assay for human X-box Binding Protein 1 (XBP1) (AID 2282972); settings: HepG2 XBP1 cis-element reporter, Attagene multiplex; actives raise or lower the signal
X-box-binding protein 1 (Homo sapiens), sequence (P17861 whole entry, looked up): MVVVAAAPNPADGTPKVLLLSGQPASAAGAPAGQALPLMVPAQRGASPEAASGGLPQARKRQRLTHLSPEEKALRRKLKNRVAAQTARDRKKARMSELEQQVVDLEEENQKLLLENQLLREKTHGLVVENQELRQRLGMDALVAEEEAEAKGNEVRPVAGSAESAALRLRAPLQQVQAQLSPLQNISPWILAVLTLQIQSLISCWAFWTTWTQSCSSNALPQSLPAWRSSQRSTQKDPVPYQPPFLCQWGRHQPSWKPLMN
How it was run: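 Multiplexed cis-reporter readout in transfected HepG2 liver cells. Exposure lasted 24 hours. Activity in either direction was fitted against DMSO as negative control and baseline.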

[14] = ATG_M_19_TRANS: Attagene TRANS-FACTORIAL HepG2 Assay for M19 Transcription Factor (Internal Marker) (AID 2282974; active means hit-call score of the fitted dose curve at least 0.9, where 1 is the maximum); settings: HepG2 Attagene TRANS-FACTORIAL M19 internal marker reporter
How it was run: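 HepG2 cells transiently transfected with multiple GAL4-UAS reporter transcription units were exposed to chemicals for 24 h. Reporter mRNA was read by RT-PCR, 6-FAM primer extension, HpaI digestion and capillary electrophoresis; gain of signal fitted relative to DMSO.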

[15] = target: Estrogen receptor (Homo sapiens) (UniProt P03372); assay: ATG_ERa_TRANS: Attagene TRANS-FACTORIAL HepG2 Assay for human Estrogen Receptor alpha (ERa) (AID 2282970; active means hit-call score of the fitted dose curve at least 0.9, where 1 is the maximum); settings: HepG2 Attagene TRANS ERa GAL4 reporter, mRNA
Estrogen receptor (Homo sapiens), sequence (P03372 whole entry, looked up, the tested form may be a part): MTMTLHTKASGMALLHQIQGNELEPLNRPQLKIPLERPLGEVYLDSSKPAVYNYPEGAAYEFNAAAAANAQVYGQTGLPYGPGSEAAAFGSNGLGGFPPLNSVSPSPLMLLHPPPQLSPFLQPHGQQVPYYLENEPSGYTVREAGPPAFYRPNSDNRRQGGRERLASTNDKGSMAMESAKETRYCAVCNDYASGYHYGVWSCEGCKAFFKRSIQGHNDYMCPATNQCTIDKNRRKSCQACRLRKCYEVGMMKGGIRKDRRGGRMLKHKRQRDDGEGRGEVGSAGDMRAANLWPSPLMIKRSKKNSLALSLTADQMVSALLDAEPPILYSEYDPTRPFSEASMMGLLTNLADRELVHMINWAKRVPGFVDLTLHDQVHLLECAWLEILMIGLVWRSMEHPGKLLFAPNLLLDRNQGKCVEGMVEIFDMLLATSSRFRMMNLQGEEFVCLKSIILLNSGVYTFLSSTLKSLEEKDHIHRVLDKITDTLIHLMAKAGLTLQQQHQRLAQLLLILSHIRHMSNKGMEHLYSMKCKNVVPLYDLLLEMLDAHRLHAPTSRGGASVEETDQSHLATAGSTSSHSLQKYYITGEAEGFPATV
How it was run: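 Gal4-fusion ERa transactivation, measured as reporter transcript level in transiently transfected HepG2 cells. Exposure 24 h; RT-PCR plus capillary electrophoresis with fluorescence detection.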

[16] = ATG_GAL4_TRANS: Attagene TRANS-FACTORIAL HepG2 Assay for GAL4 (Internal Marker) (AID 2282976; active means hit-call score of the fitted dose curve at least 0.9, where 1 is the maximum); settings: HepG2 Attagene TRANS GAL4 internal marker reporter
How it was run: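 Background-control readout: GAL4-UAS reporter transcript in transiently transfected HepG2 cells after 24 h compound exposure. Measured by RT-PCR, 6-FAM primer extension, HpaI digest and capillary electrophoresis; gain-of-signal fit versus DMSO.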

[17] = target: Nuclear receptor subfamily 1 group I member 3 (Homo sapiens) (UniProt Q14994); assay: ATG_CAR_TRANS: Attagene TRANS-FACTORIAL HepG2 Assay for human Constitutive Androstane Receptor (CAR) (AID 2282969; active means hit-call score of the fitted dose curve at least 0.9, where 1 is the maximum;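 further: activators raise reporter mRNA above DMSO so AC50 marks induction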); settings: HepG2 Attagene TRANS-FACTORIAL CAR reporter
Nuclear receptor subfamily 1 group I member 3 (Homo sapiens), sequence (Q14994 whole entry, looked up, the tested form may be a part): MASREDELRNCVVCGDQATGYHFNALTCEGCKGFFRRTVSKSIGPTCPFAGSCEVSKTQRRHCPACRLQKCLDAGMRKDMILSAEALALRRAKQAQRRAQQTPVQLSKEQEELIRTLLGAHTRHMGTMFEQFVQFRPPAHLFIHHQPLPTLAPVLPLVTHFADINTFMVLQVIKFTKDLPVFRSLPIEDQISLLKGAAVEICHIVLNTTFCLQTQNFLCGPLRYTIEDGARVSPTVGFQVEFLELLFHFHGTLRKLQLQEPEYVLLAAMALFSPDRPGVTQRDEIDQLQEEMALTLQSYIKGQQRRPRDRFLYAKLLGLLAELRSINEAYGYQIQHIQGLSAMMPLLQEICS
How it was run: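 Transiently transfected HepG2, multiplex TRANS reporters (CAR-Gal4 chimera driving GAL4-UAS reporter). 24 h dosing. Readout: reporter transcript by RT-PCR + capillary electrophoresis, fluorescence intensity; positive direction vs DMSO.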

[18] = target: Steroid hormone receptor ERR1 (Homo sapiens) (UniProt P11474); assay: ATG_ERRa_TRANS: Attagene TRANS-FACTORIAL HepG2 Assay for human Estrogen-Related Receptor alpha (ERRa) (AID 2282971; active means hit-call score of the fitted dose curve at least 0.9, where 1 is the maximum); settings: HepG2 Attagene TRANS reporter, ERRa transactivation
Steroid hormone receptor ERR1 (Homo sapiens), sequence (P11474 whole entry, looked up, the tested form may be a part): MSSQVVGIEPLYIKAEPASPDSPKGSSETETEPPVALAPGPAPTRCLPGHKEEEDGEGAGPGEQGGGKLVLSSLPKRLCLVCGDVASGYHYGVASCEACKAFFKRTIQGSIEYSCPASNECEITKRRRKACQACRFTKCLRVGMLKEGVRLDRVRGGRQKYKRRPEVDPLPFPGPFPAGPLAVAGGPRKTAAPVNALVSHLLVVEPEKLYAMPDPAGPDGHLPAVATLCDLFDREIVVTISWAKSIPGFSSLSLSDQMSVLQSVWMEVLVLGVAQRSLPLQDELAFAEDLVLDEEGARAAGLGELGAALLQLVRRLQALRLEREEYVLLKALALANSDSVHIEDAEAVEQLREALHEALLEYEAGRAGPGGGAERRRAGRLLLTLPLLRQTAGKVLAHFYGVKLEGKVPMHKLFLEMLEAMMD
How it was run: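 HepG2 cells transiently transfected with GAL4-UAS reporter units and chimeric NR-Gal4 constructs; after 24 hour compound incubation, reporter mRNA quantified by RT-PCR, fluorescent labelling and capillary electrophoresis, gain of signal versus DMSO.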

Measured: outcome

CCC(C)CCCC(C)(C)O (stereo not given)
inactive: [1] | [2] | [3] | [4] | [5] | [6] | [7] | [8] | [9] | [10] | [11] | [12] | [13] | [14]

CCCCCCCCC
inactive: [1] | [2] | [4] | [6] | [7] | [8] | [9] | [10] | [11] | [12] | [15] | [13] | [14] | [16]

CNCCO
inactive: [1] | [2] | [3] | [4] | [7] | [8] | [9] | [10] | [11] | [13] | [14]

O=C(O)c1ccc(C(=O)O)cc1
inactive: [1] | [2] | [3] | [5] | [6] | [7] | [8] | [9] | [10] | [11] | [12] | [13] | [14] | [16]

C=CCOC(=O)CCC1CCCCC1
inactive: [1] | [2] | [4] | [5] | [7] | [8] | [9] | [10] | [11] | [12] | [17] | [13]

CCCCCCOC(=O)CC
inactive: [1] | [2] | [3] | [6] | [7] | [8] | [9] | [10] | [11] | [12] | [15] | [18] | [13] | [14]

CC(C)=CCCC(C)CC=O (stereo not given)
inactive: [1] | [3] | [4] | [5] | [6] | [7] | [8] | [9] | [10] | [12] | [14]

OCc1cccnc1
inactive: [1] | [3] | [4] | [5] | [6] | [7] | [8] | [9] | [10] | [11] | [17] | [15] | [16]

Cc1ccc(C(=O)O)o1
inactive: [1] | [2] | [3] | [4] | [5] | [6] | [7] | [8] | [9] | [10] | [12] | [13]
